Sampled rows, rich in hits. Any-hit rate of the full collection: about 8.7%.
Vaccinia mCherry – qHTS for Stage-Specific Inhibitors of Vaccinia Orthopoxvirus: mCherry Reporter Primary qHTS; Vaccinia virus mCherry reporter infection, fluorescence; Potency, µM (series often up to 36.5 µM), without a hit: at the top dose activity change, negative = inhibition, hits mostly inhibitors; 310,000 tested, 0.63% active; AID 720579, 2013; calls by dose curve; tested in A549 cells; note: nearly all actives have a fitted effect of over 35% in size
AMA1 RON2 block – qHTS for Inhibitors of AMA1-RON; Towards Development of Antimalarial Drug Lead: Primary Screen; Plasmodium falciparum AMA1 (3D7) - RON2 peptide interaction; AlphaScreen AMA1-biotinylated RON2 peptide binding; Potency, µM (highest dose often 58.2 µM), for the others: top-dose activity change, negative = inhibition, actives largely listed as inhibitors; 360,000 tested, 0.2% active; AID 720542, 2013;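 note: 0% = vehicle wells and -100% = peptide control; nearly all actives have a fitted effect of over 45% in size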
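AMA1 (3D7) with his tag at 25 nM final met compounds first, then biotinylated RON2 peptide at 25 nM; detection used donor plus acceptor beads, 10 µg/mL apiece, read by AlphaScreen after 30 min at room temperature.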
Pf growth 96h – Primary qHTS for delayed death inhibitors of the malarial parasite plastid, 96 hour incubation; P. falciparum luciferase reporter growth, 96 h; AID 504834, 2011; 320,000 tested, 6.9% active; Potency, µM (doses to about 28.7 µM), inactives show top-dose activity change, negative = inhibition, actives largely listed as inhibitors
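Readout is luminescence from an integrated firefly luciferase in P. falciparum. Red cells, 2% hematocrit and 0.05% parasitemia final, were cultured with compound through two parasite generations (96 hours) at 37 C, 5% CO2.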
VACV Venus inh – qHTS for Stage-Specific Inhibitors of Vaccinia Orthopoxvirus: Venus Reporter Primary qHTS. Vaccinia virus Venus reporter expression, fluorescence. Potency, µM (highest dose often 36.5 µM), inactives show at the top dose activity change, negative = inhibition, hits mostly inhibitors. 330,000 tested, 0.46% active; calls by dose curve; tested in A549 cells; note: nearly all actives have a fitted effect of over 30% in size
Pf growth 48h – Primary qHTS for delayed death inhibitors of the malarial parasite plastid, 48 hour incubation; P. falciparum luciferase growth in erythrocytes, 48 h; Potency, µM (series often up to 28.7 µM), for inactives: at the highest dose activity change, negative = inhibition, hits mostly inhibitors; 310,000 tested, 5.9% active; AID 504832, 2011
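Luciferase-expressing P. falciparum in infected erythrocytes (2% hematocrit, 0.1% parasitemia final) in RPMI 1640/0.5% Albumax were exposed to compound for 48 hours at 37 C, 5% CO2; growth read as luminescence.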
* = called active by the depositor; ! = not active in a repeat; [ ] = another dose, or the depositor's remark. Unless noted, calls come from the whole dose curve; as a rule, active = well fitted curve in the direction sought with a large enough effect; inconclusive = small, poorly fitted or top-dose-only effect, or another doubt; inactive = no such curve, though single readings can be large; an effect the other way counts as inactive or inconclusive. Unless noted, % is set by controls: 0 for no effect and ±100 for the full control effect; potency is the fitted concentration of half-maximal effect.

`Nc1nonc1-c1nc2ccccc2n1CC(=O)NC1CCCC1` gave Vaccinia mCherry -4%, AMA1 RON2 block 1%, Pf growth 96h 10µM*, VACV Venus inh 3% and Pf growth 48h 12%.
`Cc1ccc(C(=O)NCCCNC(=O)c2ccccc2F)cn1` gave Vaccinia mCherry 9%, AMA1 RON2 block -5%, Pf growth 96h 2.9µM*, VACV Venus inh -19% and Pf growth 48h 3%.
For O=C(CSc1n[nH]c(-c2ccccc2)n1)Nc1ncc(Br)cc1Br the results were AMA1 RON2 block 4%, Pf growth 96h 2.9µM*, VACV Venus inh -22% and Pf growth 48h 7%.
CCN(CC)S(=O)(=O)c1ccc(N2CCOCC2)c(NC(=O)C(C)(C)C)c1 was read as AMA1 RON2 block 1%, Pf growth 96h inconclusive and Pf growth 48h 75%.
CN(C)c1nc2cc3c(cc2cc1CN(CC1CCCO1)C(=O)c1cccc(F)c1)OCO3 (stereo not given) was read as Vaccinia mCherry -10% and VACV Venus inh 3%.
For CC(=O)N(Cc1cc2cc(C)ccc2[nH]c1=O)c1cccc(C)c1C the results were AMA1 RON2 block 10%, Pf growth 96h 9.3µM* and Pf growth 48h 0%.
Screening O=C(O)c1c2c(nc3ccccc13)-c1ccccc1CC2 returned Vaccinia mCherry -11%, AMA1 RON2 block -6%, Pf growth 96h 0%, VACV Venus inh -5% and Pf growth 48h 29%.
For COc1ccc(-c2[nH]ncc2CN(C)Cc2ccccn2)c(OC)c1 the results were Vaccinia mCherry -19%, AMA1 RON2 block 104%, Pf growth 96h 13µM*, VACV Venus inh -12% and Pf growth 48h 0%.
CC(C)(C)C(=O)/C(=C/c1ccncc1)n1cncn1 was read as AMA1 RON2 block -5%, Pf growth 96h -24% and Pf growth 48h 7.4µM*.
CCCCNC(=S)N1CCN(C(c2ccccc2)c2ccccc2)CC1 was read as Vaccinia mCherry -21%, AMA1 RON2 block -1%, Pf growth 96h 17%, VACV Venus inh -14% and Pf growth 48h 10µM*.
`COC(=O)N/N=C/c1cc(C)n(-c2cccc3ccccc23)c1C` gave Vaccinia mCherry -7%, AMA1 RON2 block -3%, Pf growth 96h 15µM*, VACV Venus inh -13% and Pf growth 48h 7.4µM*.
Screening CCOC(=O)c1c(C)[nH]c(C2=NNC(=Nc3ccc(OCC)cc3)SC2)c1C returned Vaccinia mCherry -10%, AMA1 RON2 block -21%, Pf growth 96h 15µM*, VACV Venus inh -22% and Pf growth 48h inconclusive.
For CCCN(CC(=O)Nc1ccccc1C)C(=O)c1cc(C)oc1C the results were AMA1 RON2 block -3%, Pf growth 96h -8% and Pf growth 48h -20%.
`CC(=O)Nc1ccc2nc(C)n(Cc3ccc(Cl)cc3)c(=O)c2c1` gave Vaccinia mCherry -9%, AMA1 RON2 block -6%, Pf growth 96h -3%, VACV Venus inh -24% and Pf growth 48h 5%.
CCCCOc1ccc(C(=O)NCCS(=O)(=O)N2CCN(c3ccccc3OC)CC2)cc1 was read as Vaccinia mCherry -25% and VACV Venus inh -25%.
`CS(=O)(=O)N(CC(=O)N1CCCC1)c1ccc(Cl)cc1Cl` gave Vaccinia mCherry -15%, AMA1 RON2 block -2%, Pf growth 96h 0%, VACV Venus inh -7% and Pf growth 48h 33%.
`O=C1CSc2ccc(S(=O)(=O)N3CCN(c4ccccc4F)CC3)cc2N1` gave AMA1 RON2 block -12%, Pf growth 96h 13µM* and Pf growth 48h inconclusive.
`CC(=O)N1CCN(C(=O)c2ccc(C)c(S(=O)(=O)N3CCCCC3)c2)CC1` gave Vaccinia mCherry inactive, AMA1 RON2 block 0%[11.6 µM] and VACV Venus inh -11%.
`Cc1nc(Nc2nc(CSc3nc4ccccc4[nH]3)cc(=O)[nH]2)nc2ccccc12` gave Vaccinia mCherry 10µM*, AMA1 RON2 block -3%, Pf growth 96h 9.3µM*, VACV Venus inh 10µM* and Pf growth 48h inconclusive.
For Nc1nc2ncn(COCCO)c2c(=O)[nH]1 the results were Vaccinia mCherry 3% and VACV Venus inh 2%.
For Cc1ccc(CCNC(=O)c2cc(C)nc3c2c(C)nn3-c2ccc(C)cc2)cc1 the results were Vaccinia mCherry -8% and VACV Venus inh -13%.
O=C1N(Cc2cccnc2)C[C@@H]2C[C@@H](c3cccc(OCc4ccccc4)c3)N3CCC[C@@]123 was read as Vaccinia mCherry -18%, AMA1 RON2 block -2%, Pf growth 96h inconclusive, VACV Venus inh -1% and Pf growth 48h inconclusive.
`Cc1c(C)n2c(SCC(=O)Nc3cccc4ccccc34)nnc2[nH]c1=O` gave Vaccinia mCherry -23%, AMA1 RON2 block -3%, Pf growth 96h inconclusive, VACV Venus inh 0% and Pf growth 48h 12µM*.
Screening Clc1ccc(-c2nnc(N3CCCC3)nn2)cc1 returned AMA1 RON2 block -17%, Pf growth 96h 0.59µM* and Pf growth 48h 0.37µM*.
C=CCNC(=S)NNC(=O)c1ccc(OCCCC)cc1 was read as Vaccinia mCherry -15%[1.46 µM], AMA1 RON2 block 151%, Pf growth 96h 0%, VACV Venus inh inconclusive and Pf growth 48h -16%.
For CCOc1ccc(CN(CCC#N)C(=S)NC(=O)c2ccccc2)cc1 the results were AMA1 RON2 block 77%, Pf growth 96h inconclusive and Pf growth 48h inconclusive.
COc1cc(OC)cc(-c2nc3n(n2)C(c2ccccc2F)C(C(=O)Nc2cccnc2)=C(C)N3)c1 (stereo not given) was read as Vaccinia mCherry -9% and VACV Venus inh -16%.
Screening Cc1cc(C)nc(N(C#N)CCOc2ccc(Cl)cc2)n1 returned Vaccinia mCherry -24%[1.46 µM], AMA1 RON2 block 25%, Pf growth 96h inconclusive, VACV Venus inh -23% and Pf growth 48h inconclusive.
For CCC(C)NC(=O)CN(c1ccc(OC)cc1)S(=O)(=O)c1ccc(NC(C)=O)cc1 (stereo not given) the results were AMA1 RON2 block 0%, Pf growth 96h 6.6µM* and Pf growth 48h inconclusive.
COc1ccccc1CN(Cc1ccco1)S(=O)(=O)c1ccc(-n2cnnn2)c(OC)c1 was read as Vaccinia mCherry -20%, AMA1 RON2 block -1%, Pf growth 96h inconclusive, VACV Venus inh -13% and Pf growth 48h 13µM*.
`CCCCNC(=O)C1CCC(CNS(=O)(=O)c2ccc(C)cc2)CC1` (stereo not given) gave Vaccinia mCherry -2%, AMA1 RON2 block 15%, Pf growth 96h 53%, VACV Venus inh -14% and Pf growth 48h -16%.
CCCCSc1nnc(-c2ccc(C)cc2)n1C was read as AMA1 RON2 block -8%, Pf growth 96h 30% and Pf growth 48h 60%.
For CC1=C(C(=O)OC2CCCC2)C(c2coc3ccccc3c2=O)C2=C(CC(C)(C)CC2=O)N1 (stereo not given) the results were Vaccinia mCherry inactive, AMA1 RON2 block 12%, Pf growth 96h inconclusive, VACV Venus inh -30% and Pf growth 48h 4.1µM*.

Source: PubChem
